# TROY NFkB inh = inhibitors of TROY-dependent NF-kB signaling. inhibition, % at 10 µM. 360,000 tested, 0.98% active. AID 1347056. Q293 LMP1-TROYcd NF-kB luciferase reporter, 4 h;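 active = compounds whose plate-normalised and pattern-corrected inhibition of the luciferase reporter signal at the single screening dose is 50% or more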
# HSP90 inh = blocks HSP90-mediated luciferase refolding in reticulocyte lysate | Rabbit reticulocyte lysate, luciferase refolding luminescence, 3 h | inhibition, % at 5.6 µM | 290,000 tested, 0.91% active;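 active = inhibition above the screen-wide mean plus 3 SD, computed separately per campaign, cut at about 16% in these data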;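 also: 0% = DMSO wells and 100% = 60 µM geldanamycin wells; inhibitors lower the luminescence because luciferase stays unfolded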
# TWEAK-Fn14 inh = inhibitors of TWEAK-Fn14 interaction signaling; 360,000 tested, 2% active; TWEAK-stimulated Fn14 reporter cells, luciferase luminescence, 8 h; inhibition, % at 10 µM; in the data active = inhibition above about 50%
# LGR2 inh = Drosophila LGR2 receptor signaling inhibition; HEK293 LGR2, CRE-luciferase, bursicon-stimulated, 4 h; inhibition, % at 9.99 µM; 380,000 tested, 0.35% active;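 active = drop in luminescence signal, shown as inhibition above about 50% in the replicate tests, limit read from the data, passing the limit was not always enough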;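 also: agonist challenge used bursicon conditioned medium at about half maximal strength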
# Numbers without * were called inactive; . = no result shown. Only some compounds are listed: those with a hit (about 2.2% of all), similar ones and a draw of the others.
SMILES,TROY NFkB inh,HSP90 inh,TWEAK-Fn14 inh,LGR2 inh
CN(C)CC(=O)Nc1ccc2c(c1)[C@H]1C[C@@H](CC(=O)N3CCOCC3)O[C@H](CO)[C@H]1O2,.,.,.,2
O=C(C[C@H]1C[C@H]2c3cc(NC(=O)c4ccc5c(c4)OCO5)ccc3O[C@H]2[C@@H](CO)O1)NCc1cccnc1,.,.,.,-12
Cc1cc(SCC(=O)Nc2ccc(O)cc2)n2ncc(-c3ccccc3)c2n1,27,3,17,3
Nc1ccc2c(c1)C(=O)c1ccccc1-2,-11,.,-21,-4
CCCOc1ccc(/C=N/Nc2ccccc2[N+](=O)[O-])c(OCCC)c1,35,-4,56*,8
CC(=O)N(C)C[C@H]1Oc2cc(C#Cc3cccnc3)ccc2S(=O)(=O)N([C@H](C)CO)C[C@H]1C,.,.,.,0
CO[C@H]1CN(C)C(=O)c2ccc(NC(C)=O)cc2OC[C@H](C)N(C(=O)C2CCOCC2)C[C@H]1C,.,.,.,3
O=C(Nc1ccccc1O)c1ccc([N+](=O)[O-])cc1,-28,0,110*,-14
O=C(NC(=S)Nc1ccc2ncccc2c1)c1ccccc1,64*,-2,-4,-30
COc1ccc(NC(=O)N(C)C[C@H]2Oc3c(NC(=O)c4ccncc4)cccc3C(=O)N([C@@H](C)CO)C[C@H]2C)cc1,.,.,.,-1
CN(C)CCCNc1c2ccccc2nc2ccccc12,-47,-1,-5,92*
C[C@H]1CN([C@@H](C)CO)C(=O)c2cc(NS(=O)(=O)c3ccccc3)ccc2O[C@@H]1CN(C)C(=O)Nc1ccc(C(F)(F)F)cc1,.,.,.,5
Cc1nn(C)c(C)c1C1Nc2ccccc2C(=O)N1O (stereo unspecified),-40,-3,-9,.
c1ccc(-c2nnc(NC3=NCCC3)o2)cc1,20,17*,53*,35
O=C(NNC(=S)Nc1cccc(C(F)(F)F)c1)c1cccc(Cl)c1,36,-3,62*,10
COc1ccc(/C=N/Nc2nc3ccccc3o2)cc1O,-26,9,72*,.
CCCNC(=O)c1cc(-c2ccc3c(c2)OCO3)on1,-14,14,51*,-21
Cc1c(CCCl)c(Cl)n2c(nc3ccccc32)c1C#N,27,.,109*,24
Oc1cccc(/C=C/c2ccc3cccc(O)c3n2)c1,-25,6,19,-3
CN(C)C(=O)[C@H]1[C@H](CO)[C@H]2Cn3c(ccc(-c4cccnc4)c3=O)[C@H]2N1Cc1ccccc1F,.,.,.,4
CCCc1c(-c2ccc(O)cc2)nn(-c2ccc(O)cc2)c1-c1ccc(O)cc1,75*,.,1,.
CCN(CC)S(=O)(=O)c1cccc(-c2nnc(SCc3nc4ccccc4s3)o2)c1,57*,1,49,.
CN(C)C(=O)CSc1ncccc1-c1nc2ccccc2[nH]1,-32,-4,11,-28
CC(=O)Nc1cccc(NC(=O)CSc2nc(C3CC3)nc3ccccc23)c1,9,-2,31,-12
CN1C2CCC1/C(=C\c1ccc(F)cc1)C(=O)/C2=C/c1ccc(F)cc1,-14,2,65*,10
SMILES,TROY NFkB inh,HSP90 inh,TWEAK-Fn14 inh,LGR2 inh
C=C1/C(=C\C=C2/CCC[C@]3(C)[C@@H]([C@H](C)CCCC(C)(C)O)CC[C@@H]23)C[C@@H](O)C[C@@H]1O,.,26*,.,.
CCOC(=O)N1CCN(c2ncnc3c2[nH]c2ccc(F)cc23)CC1,42,0,38,.
CC(=O)Nc1ccc2c(c1)C(=O)N(C)[C@@H]1CC[C@H](CC(=O)NCc3ccc4c(c3)OCO4)O[C@@H]1CO2,.,.,.,-6
Oc1ccc(CCNc2ncnc3ccc(Cl)cc23)cc1,56*,-1,94*,24
COc1ccc(NC(=O)N(C)C[C@H]2Oc3ccc(NC(=O)Nc4cccc5ccccc45)cc3C(=O)N([C@H](C)CO)C[C@H]2C)cc1,.,.,.,-1
COCC(=O)N1C[C@@H]2[C@H](c3ccccc31)[C@H](CO)N2C(=O)C1CCCC1,.,.,.,3
CCOc1cc(-c2c(C#N)c(N)nc3c2CCc2ccccc2-3)ccc1O,14,-1,75*,12
Cc1cc(C)cc(NC(=O)Cn2c(SCc3cc(C)ccc3C)nc3ccncc32)c1,.,16*,.,.
O=C(NCc1ccccc1)c1c(O)c2cccc3c2n(c1=O)CCC3,2,0,-6,.
COc1ccc(CN(C)C[C@H]2OCCCC[C@@H](C)Oc3ccc(NC(=O)NC4CCCCC4)cc3C(=O)N([C@H](C)CO)C[C@H]2C)cc1,.,.,.,7
Cc1cccc(N2CCCn3c2nc2c3c(=O)n(CCN3CCOCC3)c(=O)n2C)c1,11,-4,108*,.
O=C(O)c1ccc(N/N=C/c2ccc(F)c(F)c2)cc1,14,9,67*,.
CC(C)(C)n1[nH]c2c3c(ccc2c1=O)C(=O)c1ccccc1C3=O,45,17*,64*,.
CC(=O)c1ccc(N=Nc2ccc(C)cc2)cc1,61*,15,68*,73*
CN1C(=O)c2cc(NC(=O)c3ccc(F)c(F)c3)ccc2OC[C@@H]2O[C@H](CC(=O)N[C@H]3CCN(Cc4ccccc4)C3)CC[C@@H]21,.,.,.,14
CC(=O)CC1c2cc(F)ccc2C=C(c2ccsc2)N1c1ccc(C#CC2(O)CCCCC2)cc1 (stereo unspecified),-13,.,57*,-23
COc1ccc(C(=O)CC(=O)C(=O)Nc2ccc(C)cc2Cl)cc1,-14,0,52*,-8
CC(=O)c1ccc(N2CCN(Cc3cc(=O)n4c(-c5ccccc5)csc4n3)CC2)cc1,12,.,17,-9
COc1cc(CC(=O)N2CCc3ccccc32)cc(OC)c1OC,15,-1,10,.
CC(=O)c1cc(NC(=O)c2ccc(C)cc2)c(=O)oc1/C=C/N(C)C,54*,0,0,.
CCOC(=O)c1c(C)[nH]c(C(=O)OCCOc2ccccc2C)c1C,55*,9,27,-113
Cc1cccc(Nc2nc(-c3c(C)nc4ccccn34)cs2)c1,41,2,66*,.
Cc1cc(-c2nc3cc(F)ccc3s2)ccc1N,34,.,75*,64*
COc1cc(C(=O)Nc2ccc3c(c2)OCO3)ccc1-n1cnnn1,-3,2,5,.
CC1(C)SC(=S)N(NC(=O)Nc2cccc3ccccc23)C1N(O)C(=O)Nc1ccccc1 (stereo unspecified),55*,3,22,1
CCCNC(=O)N1[C@H](CO)[C@H](c2ccccc2)[C@@H]1CNC(=O)c1ccc(F)cc1,.,.,.,7

# Screening data (PubChem)
